# Results with a measured potency or affinity are listed apart.
# Legend:
# [1] = tested on: Staphylococcus aureus; conditions: Concentration 20 uM; ASSAY_TEST Inhibition of Bacterial Growth; detection method Absorption (OD600); MEDIA CAMHB; plate type 384well; NBS; CORNING #3640; time 18 hr
# [2] = tested on: Escherichia coli; conditions: Concentration 20 uM; ASSAY_TEST Inhibition of Bacterial Growth; detection method Absorption (OD600); MEDIA CAMHB; plate type 384well; NBS; CORNING #3640; time 18 hr
SMILES,Inhibition [1] [%],Inhibition [2] [%]
CN1CCC[C@H]1c1cccnc1 [NICOTINE],-15.48,6.98
O=C(O)CCCc1ccc(N(CCCl)CCCl)cc1 [CHLORAMBUCIL],7.69,8.33
CCC1(c2ccc(N)cc2)CCC(=O)NC1=O (stereo not drawn) [AMINOGLUTETHIMIDE],-4.21,2.02
Cl.O[C@@H]1CCCC[C@H]1N1CCC(c2ccccc2)CC1,14.8,1.48

# Source: ChEMBL document CHEMBL4513141, “CO-ADD screening of NIH (USA) - Clinical Collection” (2021)
